Sampled rows, rich in hits. Any-hit rate of the full collection: about 11%.
HEK293 tox: Cytotoxic Profiling in HEK 293 Cell Line of Diverse Libraries Using Quantitative High-Throughput Screening | HEK 293 viability, ATP luminescence (CellTiter-Glo), 48-72 h | Potency, µM (highest dose often 115 µM), most hits filed as inhibitors | 94,000 compounds, 6.6% hits | AID 1345083, 2018; further: nearly all actives have a fitted effect of over 60% in size
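Cells seeded first (HEK 293, 250 cells/well), then compound added by pintool. Incubation ran 48 or 72 hr at 37 degree Celsius. CellTiter-Glo was added and luminescence imaged after 10 min at room temperature.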
NPR1 antag: Natriuretic polypeptide receptor (hNpr1) antagonism - Primary qHTS; HEK293 hNpr1 GloSensor cGMP, ANP-stimulated luminescence; Potency, µM (top dose mostly 46.3 µM), most hits filed as inhibitors; 76,000 compounds, 1.6% hits; AID 1347048, 2019; calls by dose curve; further: nearly all actives have a fitted effect of over 60% in size
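Compound pre-incubated 30 min at room temperature on GloSensor-loaded HEK293 cells stably carrying hNpr1 and the pGS-40F cGMP biosensor. Stimulation uses hNppA at 0.1 nM final; luminescence is taken at baseline and 20 min post-agonist.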
NIH3T3 tox: Cytotoxic Profiling in NIH 3T3 Cell Line of Diverse Libraries Using Quantitative High-Throughput Screening. NIH 3T3 viability, CellTiter-Glo ATP luminescence, 48-72 h. Potency, µM (highest dose often 96.7 µM), usual class: inhibitors. 94,000 compounds, 4.3% hits. AID 1345082, 2018; further: nearly all actives have a fitted effect of over 55% in size
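ATP-dependent luminescence (CellTiter-Glo) served as the viability signal for NIH 3T3 cells treated with compound for 48 or 72 hr at 37 °C.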
FLuc inh: Firefly luciferase inhibition profiling of diverse chemical library using quantitative high-throughput screening; 76,000 compounds, 2.5% hits; purified P. pyralis luciferase, luminescence, biochemical; Potency, µM (doses to about 115 µM), most hits filed as inhibitors; Luciferin 4-monooxygenase (Photinus pyralis), P08659; further: nearly all actives have a fitted effect of over 65% in size
Target sequence (P08659 whole entry, looked up): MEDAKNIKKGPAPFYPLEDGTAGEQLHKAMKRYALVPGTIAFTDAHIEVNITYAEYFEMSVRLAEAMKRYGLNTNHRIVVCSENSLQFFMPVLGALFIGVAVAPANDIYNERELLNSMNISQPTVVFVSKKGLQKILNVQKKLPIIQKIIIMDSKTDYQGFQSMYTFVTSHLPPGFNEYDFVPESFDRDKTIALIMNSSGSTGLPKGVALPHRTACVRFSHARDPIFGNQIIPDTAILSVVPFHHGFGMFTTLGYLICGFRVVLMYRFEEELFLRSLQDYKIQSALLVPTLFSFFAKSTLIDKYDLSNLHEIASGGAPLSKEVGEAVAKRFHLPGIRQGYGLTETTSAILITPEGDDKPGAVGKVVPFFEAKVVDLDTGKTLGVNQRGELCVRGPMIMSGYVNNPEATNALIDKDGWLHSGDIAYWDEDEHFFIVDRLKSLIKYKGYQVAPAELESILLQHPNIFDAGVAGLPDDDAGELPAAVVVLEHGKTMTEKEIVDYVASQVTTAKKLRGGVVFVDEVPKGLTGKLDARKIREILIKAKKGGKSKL
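Luminescence read by CCD imaging after purified firefly luciferase (10nM final) was added to substrate buffer holding 10uM D-luciferin and 10uM ATP, pH 7.5, pre-dosed with compound.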
Of the large screens only hits and unclear results are named; the others gave an inactive call. Unless noted, the call rests on the fitted dose curve; in most records, active means well fitted curve in the direction sought with a large enough effect; inconclusive means small, poorly fitted or top-dose-only effect, or another doubt; inactive means no such curve, though single readings can be large; an effect the other way counts as inactive or inconclusive.

CC(=O)NC[C@@H]1C=C(C)[C@H](Cc2nnc(-c3cncn3C)o2)C[C@H]1C(C)C	none
Cc1ncsc1CN1CCC(N2CC3(CCCCC3)C2c2ccccc2)CC1 (centres undefined)	HEK293 tox 45µM, NIH3T3 tox inconclusive (no result: NPR1 antag, FLuc inh)
COc1ccc(NC(=O)Nc2ccc(C)n(CC(=O)Nc3ccc(C)c(C)c3)c2=O)cc1	HEK293 tox inconclusive, FLuc inh 0.71µM
CN(Cc1ccccc1)C(=O)[C@H]1C[C@@H](O)[C@H](O)[C@@H]2N=C(Nc3ccc(Cl)cc3)S[C@@H]21	none
CN(Cc1ccc(-c2ccccc2)cc1)C(=O)Cc1cccc(Cl)c1	HEK293 tox 63µM, NPR1 antag inconclusive, NIH3T3 tox inconclusive, FLuc inh inconclusive
Cc1ccc([S+](=O)([O-])NC2CCCN(Cc3ccc(-c4cc(C)cc(C)c4)cc3)C2)cc1 (centres undefined)	HEK293 tox 40µM, NIH3T3 tox inconclusive (no result: NPR1 antag, FLuc inh)
COc1ccccc1-c1ccc(C(=O)N2CCC(C(=O)NCc3cccc(Cl)c3)CC2)cc1	HEK293 tox 20µM, NIH3T3 tox inconclusive (no result: NPR1 antag, FLuc inh)
COCCNC(=O)c1c(C)noc1-c1cc(OC)c(OC)c(OC)c1	none
Cc1cccc(OCC(=O)NCCn2cccc2-c2nc(-c3ccc4c(c3)OCO4)no2)c1	HEK293 tox inconclusive, NIH3T3 tox inconclusive, FLuc inh 14µM
COc1ccc(C(=O)N2CCC3(CC2)NC(=O)N(Cc2ccccc2)C3=O)cc1	none
CC(C)NC(=O)N1CCCC(Cn2c(C3CC3)nc3cccnc32)C1 (centres undefined)	none
NC(=O)C1Cc2ccccc2CN1C(=O)CCc1nc2ccccc2[nH]c1=O (centres undefined)	none
O=C1NCCCCCCN(C(=O)c2cccnc2)[C@H]2C[C@H](C(=O)N3CCc4ccccc4C3)C[C@@H]12	NIH3T3 tox 28.2µM
CN1C[C@@H](NC(=O)c2ccccn2)C[C@H]1c1nc(-c2ccc(OC(F)(F)F)cc2)no1	HEK293 tox 79µM, NIH3T3 tox inconclusive
Cc1ccc(-c2noc([C@@H]3Cc4nc[nH]c4CN3Cc3ccc(F)cc3)n2)cc1	HEK293 tox 89µM, NPR1 antag inconclusive, NIH3T3 tox 35µM, FLuc inh 50µM
CN(C)c1cc(=O)c2ccnc(-c3ccccc3Oc3ccccc3)c2o1	HEK293 tox inconclusive, NIH3T3 tox inconclusive
COc1cccc(C(=O)N2CCC(C(=O)N3CCC(N4CCCC4=O)CC3)CC2)c1	none (no result: NPR1 antag, FLuc inh)
COc1cccc(-c2cn3cc(C(=O)NCC4CC4)nc3s2)c1	HEK293 tox 70.8µM, NIH3T3 tox inconclusive (no result: NPR1 antag, FLuc inh)
CC1(c2ccccc2)N(Cc2ccc(O)cc2)C(=O)OC12CCN(C(=O)c1cnccn1)CC2 (centres undefined)	NIH3T3 tox 32µM
CC[C@H]1CN(C(=O)c2ccc(F)cc2)CC[C@H]1CC(=O)Nc1nccs1	HEK293 tox inconclusive, NIH3T3 tox inconclusive
Cc1nn2c(c1-c1ccccc1C(C)C)N([S+](=O)([O-])c1ccc(C(C)C)cc1)CCC2	HEK293 tox 40µM, NPR1 antag inconclusive, NIH3T3 tox 22µM
COc1ccc(-n2nc(C)c([C@@H]3C=C[C@@H](NCc4ccc(F)cc4)C3)c2C)cc1	HEK293 tox 28.2µM, NPR1 antag inconclusive, NIH3T3 tox 31.6µM, FLuc inh 25.1µM
COC(=O)CNC(=O)c1nc2cccnc2n(Cc2ccc(OC)cc2)c1=O	none (no result: NPR1 antag, FLuc inh)
COCCCn1c(=O)c(C(=O)N2CCN([S+](=O)([O-])c3cccs3)CC2)nc2cccnc21	none (no result: NPR1 antag, FLuc inh)
CC(C)(C)c1ccc(-c2cc(C[C@H]3CNCC[C@H]3CC(=O)NCc3cccnc3)no2)cc1	HEK293 tox inconclusive, NIH3T3 tox 20µM
COc1ccc(-n2nc(C3CCN(Cc4ccc(C#N)cc4)CC3)[nH]c2=O)cc1	HEK293 tox 22µM
Cc1nn(-c2ccc(C(F)(F)F)cc2)c(C)c1[C@@H]1C=C[C@@H](NC(=O)COCC(=O)O)C1	none
COc1ccc(NC(=O)C2CCN(c3cc(C(F)(F)F)ncn3)CC2)cc1Cl	HEK293 tox inconclusive, NPR1 antag inconclusive, NIH3T3 tox inconclusive
COc1ccc(CC(=O)NC2CCN(c3nccc(Nc4ccccc4F)n3)CC2)cc1	HEK293 tox inconclusive, NIH3T3 tox 44.7µM (no result: NPR1 antag, FLuc inh)
COc1ccc(CN2CC3(CCN(S(=O)(=O)c4ccc(F)cc4)CC3)C2=O)cc1	HEK293 tox 89µM
O=C(NC1CN(c2ccnc3ccnn23)C1)c1cc(F)ccc1Br	none (no result: NPR1 antag, FLuc inh)
COc1ccc(-c2cc(-c3ccncc3)cn3cncc23)cc1	HEK293 tox inconclusive, NIH3T3 tox 35µM
c1cc2nc(-c3ccsc3)[nH]c2cn1	HEK293 tox inconclusive, NIH3T3 tox inconclusive, FLuc inh inconclusive
CCOc1ccc(CC(=O)NCCn2ccn3nc(-c4cccc(OC)c4)cc3c2=O)cc1	HEK293 tox inconclusive, NIH3T3 tox inconclusive, FLuc inh inconclusive
O=C(Nc1ccccc1)N1CCN(C(=O)c2nc3cccnc3n(Cc3ccccc3)c2=O)CC1	NIH3T3 tox inconclusive (no result: NPR1 antag, FLuc inh)
CN(C)CCNC(=O)c1ccc2c(c1)C1(CCN(CC3CC3)C1)CN2Cc1ccccc1 (centres undefined)	HEK293 tox 44.7µM, NIH3T3 tox 31.6µM
CCn1cc(CN2CCC3(CC2)CC(C(=O)N2CCOCC2)N(C)C3)cn1 (centres undefined)	none (no result: NPR1 antag, FLuc inh)
CC1(C(=O)NC2CCN(Cc3ccccc3)CC2)CCCCC(=O)N1 (centres undefined)	none
Cc1c(Cn2ccnc2-c2cc(C#CCO)cs2)oc2ccccc12	HEK293 tox inconclusive, NIH3T3 tox inconclusive
Cn1c(=O)cc(C(=O)NC2CCCc3c2[nH]c2ccc(Cl)cc32)c2ccccc21 (centres undefined)	HEK293 tox 31.6µM, NIH3T3 tox inconclusive
O=C(NCCc1ccc(F)cc1)C1CN(C2CCCC2)C(=O)N1 (centres undefined)	none (no result: NPR1 antag, FLuc inh)
CCc1noc(-c2ccn3c(CNC(=O)Cc4ccccc4Cl)nnc3c2)n1	none
CN(CC(O)COc1cccc(CNCCc2ccc(F)cc2)c1)C1CCCCC1 (centres undefined)	HEK293 tox 17.8µM, NIH3T3 tox inconclusive
COc1ccc(CCNC(=O)c2noc(-c3ccccc3F)n2)cc1OC	HEK293 tox 31.6µM, NPR1 antag inconclusive, NIH3T3 tox inconclusive
Fc1ccccc1-c1nnc([C@H]2CCN(C3CCOCC3)C2)o1	FLuc inh 71µM
Cc1c(-c2ccccc2)[nH]c2c(CNC(=O)CCc3nncn3C)cc(Cl)cc12	HEK293 tox inconclusive, NIH3T3 tox inconclusive, FLuc inh 22µM
Cc1csc(NC(=O)c2nc3c(o2)CCN(Cc2ccccc2)CC3)n1	HEK293 tox 56.2µM, NIH3T3 tox inconclusive, FLuc inh inconclusive
COC(=O)c1ccc2c(c1)nc1n2[C@@H](CNC(=O)c2ccc(F)cc2)COC1	none
